# Screens: PubChem, National Center for Advancing Translational Sciences (NCATS)
# RGS4 inh: Inhibitors of Regulator of G Protein Signaling (RGS) 4: qHTS; Transcreener GDP fluorescence polarization, RGS4-accelerated GTP hydrolysis; 0.039% of 390,000 active; Potency, µM (series often up to 114 µM), for inactives: at the highest dose activity change, negative = inhibition, most hits filed as inhibitors; also: potency is read from the fitted curve at half-maximal effect; % is scaled to controls: 0 for no effect and ±100 for the full control effect; nearly all actives have a fitted effect of over 75% in size
#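 MLSMR compounds (23 nl, pin-transferred) preincubated 10 min at room temperature with a 500nM (2x) first reagent, then RGS4 at 900nM (2x) plus Transcreener GDP mix added; fluorescence polarization (620/688 nm) read before and after 90 min at 30 °C.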
# CtBP-E1A blk: qHTS Assay for Inhibitors of the CtBP/E1A Interaction; AlphaScreen GST-E1A/His-CtBP binding, 1536-well; hits give low values; 0.49% of 340,000 active; CtBP / adenovirus E1A interaction (AlphaScreen); activity change, % (test concentration not listed); in the data active = activity change below about -65%; inconclusive = mostly about -30% to -63%; also: % is scaled to controls: 0 for no effect and ±100 for the full control effect
#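 Protein mix (5X: 125 nM each GST-E1A, His-CtBP) was incubated with pinned compound 2 h at 37 deg C in dark, in 50 mM Tris pH 8.0 buffer with 300 mM NaCl. Glutathione donor and nickel acceptor beads followed; AlphaScreen signal read after 1 h.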
# Glioma ERSR ind: qHTS for Inducers of the Endoplasmic Reticulum Stress Response (ERSR) in Human Glioma: qHTS; U87-MG GRP78 promoter luciferase reporter, 16 h; Potency, µM, for inactives: at the top dose activation, most hits filed as activators; 0.02% of 420,000 active; also: potency is read from the fitted curve at half-maximal effect; series mostly up to about 76 µM; % of control where 0% means no effect; nearly all actives have a fitted effect of over 35% in size
#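 Stably transfected U87-MG glioma cells carrying a GRP78-based luciferase sensor; 16 h compound incubation. Luminescence end-point read 10 min after Bright-Glo addition at room temperature.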
# Six1-Eya2 inh: qHTS Assay for Inhibitors of the Six1/Eya2 Interaction. activity change, % (test concentration not listed). AlphaScreen GST-Six1/His-Eya2 binding, biochemical; hits give low values. 0.56% of 360,000 active; in the data active = activity change below about -65%; inconclusive = mostly about -30% to -63%; also: % is scaled to controls: 0 for no effect and ±100 for the full control effect
#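 GST-Six1 + His-Eya2 (5X stock: 250/500 nM); Tris pH 8.0, 300 mM NaCl, 0.05% BSA, 0.02% Tween 20; GSH donor/Ni acceptor beads; 1 h 37 °C dark; AlphaScreen readout.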
# Akt phos inh: HTS Assay for Inhibitors of Akt Phophorylation: Primary Screen; Neuro2A IGF-stimulated pAkt S473 HTRF, 20 min; hits give low values; activity change, % for hits at 50 µM; 0.32% of 360,000 active; AID 651550, 2012; in the data active = activity change below about -80%; inconclusive = mostly about -51% to -80%; also: % is scaled to controls: 0 for no effect and ±100 for the full control effect
#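 Neuro2A cells (4,500/well, DMEM with 0.5% FBS) were treated with compound at a single 50 µM final concentration, stimulated with 6 nM IGF for 20 min at 37 °C, and lysed. Phospho-Akt Ser473 was read by HTRF as 665/615 ratio ×10^4.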
# * = called active by the depositor; i = inactive; ? = inconclusive; nt = no result shown; [ ] = dose if it differs, or a comment. This is a sample that favours compounds with a hit; in the whole collection about 0.88% have one here. Unless noted, calls follow the shape of the dose curve; as a rule, active = well fitted curve in the direction sought with a large enough effect; inconclusive = small, poorly fitted or top-dose-only effect, or another doubt; inactive = no such curve, though single readings can be large; an effect the other way counts as inactive or inconclusive.
SMILES,RGS4 inh,CtBP-E1A blk,Glioma ERSR ind,Six1-Eya2 inh,Akt phos inh
COc1ccc(S(=O)(=O)N2CCOC23CCN(S(=O)(=O)c2cc(F)ccc2F)CC3)cc1,-18%,2,-5%,-69*,i
Nc1nc2c(ncn2-c2ccccc2)c(=O)[nH]1,-16%,-73*,0%,?,i
O=[N+]([O-])c1ccc(Nc2ccccc2)c2nonc12,4%,nt,-6%,-13,i
OCCN1CCN(Cc2ccc3c(c2)CN(Cc2ccc4ccccc4c2)CCO3)CC1,nt,nt,-6%,nt,nt
Oc1ccc(CNc2ccc(F)cc2)c2cccnc12,?,-90*,0%,-90*,i
CCNc1nc(Oc2ccc(C(=O)OCC)cc2)nc(SC)n1,11%,4,-3%,6,-121%*
C=C(C)CNC(=S)N=Nc1c(O)[nH]c2ccc([N+](=O)[O-])cc12,-34%,-12,-4%,?,i
Clc1ccc(-n2ncc3c(N4CCCCCC4)ncnc32)cc1,2%,-1,-10%,1,i
NC(=O)C1=CN(C2OC(COP(=O)(O)OP(=O)(O)OC[C@H]3O[C@@H](n4cnc5c(N)ncnc54)[C@H](OP(=O)(O)O)[C@@H]3O)C(O)C2O)C=CC1 (stereo not given in full),13µM*,nt,1%,nt,nt
C=CCOc1ccc(CNc2ccc(NC(=O)CCC)cc2)cc1OCC,-8%,-1,-5%,-11,i
Cc1onc(-c2ccccc2)c1C(=O)N[C@@H]1C(=O)N2[C@@H](C(=O)O)C(C)(C)S[C@@H]12,nt,nt,-1%,nt,nt
CC(Oc1ccc(Br)cc1)C(=O)Nc1nc(-c2ccccn2)cs1 (stereo not given),-38%,?,20%,-73*,i
CCOC(=O)/C(=N\Nc1ncnc2ccccc12)c1ccc(OC)cc1,-8%,-29,-12%,-24,i
Cc1cc(C)c(S(=O)(=O)/N=C2\C=C(Nc3ccc(C(=O)O)cc3)C(=O)c3ccccc32)c(C)c1,-20%,-72*,-18%,?,i
CCOc1cccc(/C=N/NC(=O)c2ccc3c(c2)OCCO3)c1O,?,-87*,1%,?,i
O=C(CSc1nnc(CNC(=O)c2ccc(F)cc2)o1)Nc1nccs1,-12%,-87*,-4%,-88*,i
COc1ccccc1CN1CCC2(CC1)c1ccccc1[C@@H](NC(=O)c1ccco1)[C@@H]2OC,nt,nt,-4%,nt,nt
c1ccc(N2CCN(c3nc(-c4ccccn4)nc4ccccc34)CC2)cc1,-23%[11.4 µM],-71*,-4%,-67*,i
COc1cccc(/C=N/NC(=O)C(=O)NCc2cccnc2)c1O,7%,-92*,-1%,-89*,i
CCS(=O)(=O)NCc1c(C)ncc2c1CCN(C(=O)c1ccc(F)cc1)C2,nt,nt,3%,nt,nt
O=C(NCc1nnc2n1CCN(Cc1cc(F)cc(F)c1)CC2)c1cccc(F)c1,nt,nt,-3%,nt,nt
NCCNCCNCCN,12%,-93*,-1%,-84*,nt
O=C(CN1CC(=O)Oc2ccccc21)OCC(=O)c1cccc(Br)c1,-10%,?,-2%,-82*,i
O=C(N/N=C/C(Br)=C\c1ccccc1)c1cccs1,-19%,-81*,4%,-11,i
COc1cc(O)c(CC=C(C)C)c(O)c1C(=O)CCc1ccc(O)cc1,-3%,-3,-3%,-1,i
SMILES,RGS4 inh,CtBP-E1A blk,Glioma ERSR ind,Six1-Eya2 inh,Akt phos inh
CCNc1nc(Oc2ccc(C(=O)OC)cc2)nc(SC)n1,-15%,-1,-1%,0,i
CC(O)(COc1ccccc1)c1ccc2c(c1)CN(Cc1cccc3ncccc13)CCO2 (stereo not given),nt,nt,-2%,nt,nt
CCc1ccc(N=C2NC(=O)/C(=C/c3cc(OC)c(OC)c(OC)c3)S2)cc1,-20%,11,13%,-8,i
O=C(O)c1cc2c(cn1)[nH]c1ccccc12,1%,-93*,-1%,-79*,i
CCc1ccccc1NC(=O)CC(O)(C(=O)OC)C(F)(F)F (stereo not given),2%,4,-3%,2,i
C/C(=N\NC(=O)c1nnn(-c2nonc2N)c1CN(C)c1ccccc1)c1ccc(O)cc1,4%,2,-3%,1,i
